Article PMC7862700, “An all-to-all approach to the identification of sequence-specific readers for epigenetic DNA modifications on cytosine”

What was measured:
Experiment in all cases: DAPPL (digital affinity profiling via proximity ligation, sequencing); 10 mM Tris-HCl pH 7.5, 50 mM NaCl, 1 mM DTT, 4% glycerol, room temperature, 30 min; GST-TFs on glutathione beads, 16-mer random dsDNA library, 0.1% formaldehyde crosslink after washing; high values mean tight binding
Conditions in all cases: protein: recombinant; tags: N-terminal GST; dsDNA, one strand shown
FLI1 = target: T1, FLI1 (Homo sapiens, UniProt Q01543 1-452)
T1 sequence: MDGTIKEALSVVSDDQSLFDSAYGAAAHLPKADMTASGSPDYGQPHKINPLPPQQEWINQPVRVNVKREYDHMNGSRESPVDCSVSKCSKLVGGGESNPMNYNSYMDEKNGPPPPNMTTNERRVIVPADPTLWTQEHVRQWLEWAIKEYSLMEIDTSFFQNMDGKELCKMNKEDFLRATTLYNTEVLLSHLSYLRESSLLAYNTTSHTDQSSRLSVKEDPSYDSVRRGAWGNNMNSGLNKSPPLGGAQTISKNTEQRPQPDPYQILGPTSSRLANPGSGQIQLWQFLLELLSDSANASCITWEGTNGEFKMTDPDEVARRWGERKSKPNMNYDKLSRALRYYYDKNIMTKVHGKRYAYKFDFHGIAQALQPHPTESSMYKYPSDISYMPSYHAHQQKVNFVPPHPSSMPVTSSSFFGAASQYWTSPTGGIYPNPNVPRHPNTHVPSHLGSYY
In short: (§1)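 Binding signal is defined as a hexamer's read frequency for one factor over its frequency for the tag-only sample. To obtain reads, GST-fused human transcription factors were expressed in yeast, captured on glutathione beads, barcoded with DNA and pooled with that sample. Pools met 200 nmole of a 16-mer random double-stranded DNA library in Tris/NaCl/DTT/glycerol buffer for 30 min at room temperature before washing, 0.1% formaldehyde crosslinking, proximity ligation (BsaI/T4 ligase, 1 h, 37 °C), PCR and Illumina NextSeq500 sequencing.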

ELK1 = target: T2, ELK1 (Homo sapiens, UniProt P19419 1-428)
T2 sequence: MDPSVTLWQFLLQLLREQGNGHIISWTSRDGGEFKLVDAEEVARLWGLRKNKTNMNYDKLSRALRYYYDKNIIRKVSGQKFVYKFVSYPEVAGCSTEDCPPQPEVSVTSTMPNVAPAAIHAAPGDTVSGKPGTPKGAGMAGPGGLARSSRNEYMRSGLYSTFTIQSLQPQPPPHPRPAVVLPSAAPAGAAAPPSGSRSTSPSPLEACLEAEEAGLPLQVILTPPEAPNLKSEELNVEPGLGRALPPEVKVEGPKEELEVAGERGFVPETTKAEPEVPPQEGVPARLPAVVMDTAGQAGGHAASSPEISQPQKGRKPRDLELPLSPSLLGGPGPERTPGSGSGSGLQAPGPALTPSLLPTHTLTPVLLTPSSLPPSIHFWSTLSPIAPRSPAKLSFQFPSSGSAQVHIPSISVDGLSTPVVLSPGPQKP
In short: as §1

GABPA = target: T3, GABPA (Homo sapiens, UniProt Q06546 1-454)
T3 sequence: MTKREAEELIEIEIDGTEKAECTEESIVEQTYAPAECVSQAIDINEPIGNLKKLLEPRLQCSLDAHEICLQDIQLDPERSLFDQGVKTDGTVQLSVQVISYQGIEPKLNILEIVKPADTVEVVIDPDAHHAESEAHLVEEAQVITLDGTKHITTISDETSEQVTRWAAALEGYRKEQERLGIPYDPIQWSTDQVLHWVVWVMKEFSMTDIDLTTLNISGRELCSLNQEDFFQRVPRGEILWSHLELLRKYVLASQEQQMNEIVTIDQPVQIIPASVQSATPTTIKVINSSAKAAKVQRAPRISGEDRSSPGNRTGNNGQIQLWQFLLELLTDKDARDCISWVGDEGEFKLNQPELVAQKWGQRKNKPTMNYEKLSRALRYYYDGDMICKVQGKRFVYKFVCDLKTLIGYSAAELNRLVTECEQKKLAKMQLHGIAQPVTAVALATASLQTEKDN
In short: as §1

ERG = target: T4, ERG (Homo sapiens, UniProt P11308 1-479)
T4 sequence: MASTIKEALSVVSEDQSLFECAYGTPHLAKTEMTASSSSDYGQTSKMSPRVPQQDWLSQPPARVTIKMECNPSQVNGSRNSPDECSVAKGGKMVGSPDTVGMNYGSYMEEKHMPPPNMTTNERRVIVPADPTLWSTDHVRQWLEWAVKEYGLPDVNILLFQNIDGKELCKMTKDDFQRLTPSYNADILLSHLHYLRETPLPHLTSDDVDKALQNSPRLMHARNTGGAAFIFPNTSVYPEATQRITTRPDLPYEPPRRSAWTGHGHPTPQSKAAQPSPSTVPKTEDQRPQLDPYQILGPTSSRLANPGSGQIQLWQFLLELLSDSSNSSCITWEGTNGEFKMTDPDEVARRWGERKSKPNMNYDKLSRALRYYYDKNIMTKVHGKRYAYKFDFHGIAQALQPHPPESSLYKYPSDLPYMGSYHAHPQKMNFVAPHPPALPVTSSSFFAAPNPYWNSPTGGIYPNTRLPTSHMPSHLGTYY
In short: as §1

ELF1 = ELF1 (Homo sapiens, UniProt P32519 1-619)
In short: as §1

EHF = target: T5, EHF (Homo sapiens, UniProt Q9NZC4 1-300)
T5 sequence: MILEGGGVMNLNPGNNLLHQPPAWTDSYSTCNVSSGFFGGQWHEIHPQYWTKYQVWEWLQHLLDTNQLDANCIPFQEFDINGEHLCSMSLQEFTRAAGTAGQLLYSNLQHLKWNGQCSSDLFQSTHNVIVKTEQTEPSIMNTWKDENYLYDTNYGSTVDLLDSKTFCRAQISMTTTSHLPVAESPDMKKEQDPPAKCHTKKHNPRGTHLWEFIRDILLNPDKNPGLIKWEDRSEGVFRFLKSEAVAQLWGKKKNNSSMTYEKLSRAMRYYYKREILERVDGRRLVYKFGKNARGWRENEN
In short: as §1

FEV = target: T6, FEV (Homo sapiens, UniProt Q99581 1-238)
T6 sequence: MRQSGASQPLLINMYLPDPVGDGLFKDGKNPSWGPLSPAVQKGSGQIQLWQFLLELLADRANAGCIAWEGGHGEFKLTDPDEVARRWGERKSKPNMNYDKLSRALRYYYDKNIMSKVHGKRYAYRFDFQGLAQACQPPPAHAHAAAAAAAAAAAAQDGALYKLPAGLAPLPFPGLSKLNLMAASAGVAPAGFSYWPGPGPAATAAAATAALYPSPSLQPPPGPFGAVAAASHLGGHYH
In short: as §1

SPIC = target: T7, SPIC (Homo sapiens, UniProt Q8N5J4 1-248)
T7 sequence: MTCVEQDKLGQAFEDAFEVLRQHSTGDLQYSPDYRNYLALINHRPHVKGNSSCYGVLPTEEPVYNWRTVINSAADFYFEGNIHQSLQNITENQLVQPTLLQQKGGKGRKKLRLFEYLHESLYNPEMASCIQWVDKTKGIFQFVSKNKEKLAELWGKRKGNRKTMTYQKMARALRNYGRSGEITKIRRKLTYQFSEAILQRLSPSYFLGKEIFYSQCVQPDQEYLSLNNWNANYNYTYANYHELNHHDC
In short: as §1

ELF4 = ELF4 (Homo sapiens, UniProt Q99607 1-663)
In short: as §1

Chain of ELF4 (Q99607 whole entry): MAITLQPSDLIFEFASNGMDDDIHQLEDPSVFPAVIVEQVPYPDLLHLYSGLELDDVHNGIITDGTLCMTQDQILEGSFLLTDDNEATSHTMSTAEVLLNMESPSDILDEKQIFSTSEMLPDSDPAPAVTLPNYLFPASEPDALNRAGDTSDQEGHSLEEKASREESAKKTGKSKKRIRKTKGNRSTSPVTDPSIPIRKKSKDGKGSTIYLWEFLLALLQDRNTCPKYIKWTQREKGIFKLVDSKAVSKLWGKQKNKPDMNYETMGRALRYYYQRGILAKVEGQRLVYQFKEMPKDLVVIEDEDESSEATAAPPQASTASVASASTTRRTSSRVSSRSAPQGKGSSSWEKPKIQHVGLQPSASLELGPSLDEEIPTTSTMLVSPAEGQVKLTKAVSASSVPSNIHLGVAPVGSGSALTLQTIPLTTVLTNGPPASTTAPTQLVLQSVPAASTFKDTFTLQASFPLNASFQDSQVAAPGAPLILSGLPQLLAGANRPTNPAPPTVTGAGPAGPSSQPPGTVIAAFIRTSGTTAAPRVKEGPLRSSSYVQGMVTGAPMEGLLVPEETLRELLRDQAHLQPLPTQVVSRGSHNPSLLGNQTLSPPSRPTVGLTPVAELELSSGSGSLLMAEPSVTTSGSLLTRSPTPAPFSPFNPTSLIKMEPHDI
Chain of ELF1 (P32519 whole entry): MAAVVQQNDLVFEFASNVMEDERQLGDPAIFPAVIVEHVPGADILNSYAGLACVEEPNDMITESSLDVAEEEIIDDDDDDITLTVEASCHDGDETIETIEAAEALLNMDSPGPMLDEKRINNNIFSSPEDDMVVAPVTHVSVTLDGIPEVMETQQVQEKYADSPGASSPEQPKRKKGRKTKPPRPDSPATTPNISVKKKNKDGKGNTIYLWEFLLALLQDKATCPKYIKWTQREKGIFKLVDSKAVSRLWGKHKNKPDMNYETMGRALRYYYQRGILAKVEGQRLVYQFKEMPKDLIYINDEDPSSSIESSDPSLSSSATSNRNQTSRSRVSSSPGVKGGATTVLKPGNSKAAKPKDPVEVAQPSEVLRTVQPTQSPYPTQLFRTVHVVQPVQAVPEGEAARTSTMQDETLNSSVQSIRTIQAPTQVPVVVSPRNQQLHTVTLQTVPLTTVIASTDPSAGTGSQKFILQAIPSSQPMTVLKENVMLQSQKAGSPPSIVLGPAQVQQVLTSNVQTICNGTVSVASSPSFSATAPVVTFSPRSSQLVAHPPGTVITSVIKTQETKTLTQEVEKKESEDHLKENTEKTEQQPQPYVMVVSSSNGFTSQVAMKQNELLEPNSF

In the case of CACACC, the binding signal (FLI1) is reported as 1.07 fold enrichment (6-mer frequency, TF over GST control), the binding signal (ELK1) is reported as 1.07 fold enrichment (6-mer frequency, TF over GST control) and the binding signal (GABPA) is reported as 1.01 fold enrichment (6-mer frequency, TF over GST control). The binding signal (ERG) was 1.04 fold enrichment (6-mer frequency, TF over GST control), the binding signal (ELF1) was 1.02 fold enrichment (6-mer frequency, TF over GST control) and the binding signal (EHF) was 1.04 fold enrichment (6-mer frequency, TF over GST control). The binding signal (FEV) was 1.07 fold enrichment (6-mer frequency, TF over GST control), the binding signal (SPIC) was 1.09 fold enrichment (6-mer frequency, TF over GST control) and the binding signal (ELF4) was 1.06 fold enrichment (6-mer frequency, TF over GST control).
